# Measured values: PubChem BioAssay AID1851 (National Center for Advancing Translational Sciences (NCATS), 2009)
# The whole screen tested about 16,000 compounds, of which about 4,000 (25%) were called active. Inconclusive results (about 26%) are left out. The call rests on the fitted dose curve; in most records, active means well fitted curve in the direction sought with a large enough effect; inconclusive means small, poorly fitted or top-dose-only effect, or effect the other way; inactive means no such curve, though single readings can be large or run the other way. A selection follows.
# Molecular target: Cytochrome P450 2C9 (Homo sapiens) (UniProt P11712)
# Sequence (P11712 whole entry, looked up): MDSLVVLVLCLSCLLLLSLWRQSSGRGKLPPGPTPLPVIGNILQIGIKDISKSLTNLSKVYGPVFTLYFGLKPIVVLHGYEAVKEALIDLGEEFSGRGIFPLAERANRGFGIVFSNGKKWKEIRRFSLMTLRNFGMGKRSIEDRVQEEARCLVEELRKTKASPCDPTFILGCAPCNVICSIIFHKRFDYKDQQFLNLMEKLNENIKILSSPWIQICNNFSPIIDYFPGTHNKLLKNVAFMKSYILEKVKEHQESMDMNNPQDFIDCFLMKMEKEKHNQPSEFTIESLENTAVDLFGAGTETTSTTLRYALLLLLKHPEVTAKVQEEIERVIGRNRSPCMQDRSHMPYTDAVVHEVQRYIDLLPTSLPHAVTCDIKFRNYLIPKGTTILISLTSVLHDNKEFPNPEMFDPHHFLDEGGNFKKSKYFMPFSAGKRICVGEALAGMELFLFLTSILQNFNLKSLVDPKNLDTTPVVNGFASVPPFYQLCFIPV
# Assay: Cytochrome panel assay with activity outcomes
# Conditions: recombinant CYP, pro-luciferin dealkylation, luminescence, p450-cyp2c9; series mostly up to 57.1 µM; activity, negative = inhibition: at the top concentration
# On the % scale 0 is the no-effect control and ±100 the full control effect.
SMILES,AC50,"activity, negative = inhibition"
N#Cc1ccc(CN2CC3(CCN(C(=O)c4cccc(F)c4)CC3)C2)cc1,–,2.69% (inactive)
COC(=O)CSc1cc(C(F)(F)F)nc(-c2ccccn2)n1,–,-26% (inactive)
COc1ccc(C=Nc2c(O)ccc3ccccc23)cc1OC,–,-1.31% [at 11.4 µM] (inactive)
CCC(CC)C(=O)NCCN1CCN(C(=O)C(CC)CC)CC1,–,-25.1% (inactive)
CC(=O)Nc1ccc(S(=O)(=O)NC(CC(=O)NCCCN2CCOCC2)C(C)C)cc1 (configuration not stated),–,-20.4% (inactive)
CCC/C=C(\CCC)C(NS(=O)(=O)c1ccccc1)c1ccc(C(F)(F)F)cc1 (configuration not stated),10 µM (active),–
COc1ccc(NC(=O)N2CC[C@@]3(CCCN(C(=O)c4cnccn4)C3)C2)cc1,–,-2.53% (inactive)
CC(C)C(C(=O)O)N1C(=O)/C(=C/C=C/c2ccco2)SC1=S (configuration not stated),6.31 µM (active),–
O=C(CSc1ccc(Cl)cc1)Nc1ccc(N2CCN(C(=O)c3ccc(Cl)cc3)CC2)cc1,5.01 µM (active),–
O=C1[C@H]2[C@H]3[C@H](O)[C@H](O)C/C(=N/OCc4ccccc4)[C@@H]3CC[C@@H]2C(=O)N1C[C@@H]1CCCO1,–,7.38% [at 11.4 µM] (inactive)
CN1CCN(c2nc(-c3cccc(C#N)c3)nc3ccccc23)CC1,–,-2.12% [at 2.29 µM] (inactive)
CCN1CCCC1Cn1cnc2c([nH]c3ccc(C)cc32)c1=O (configuration not stated),–,-19.8% (inactive)
c1ccc(CNc2ccnc(-c3ccc4c(c3)OCO4)n2)cc1,–,-0.997% [at 2.29 µM] (inactive)
Cc1ccc(S(=O)(=O)N[C@H](CO)C(=O)O)cc1,–,-14.1% [at 11.4 µM] (inactive)
O=C(NCc1cccnc1)/C(=C/c1ccc(-c2cccc(Cl)c2)o1)S(=O)(=O)c1ccccc1,6.31 µM (active),–
COCCCNC(=O)c1c(N)n(/N=C/c2ccccn2)c2nc3ccccc3nc12,5.62 µM (active),–
CS(=O)(=O)N1CCC[C@@]2(CCN(c3ccncc3)C2)C1,–,6.86% (inactive)
Cn1cccc1C(=O)N1CCC2(CCCN(c3ccc(-c4ccccc4)cc3)C2)CC1,15.8 µM (active),–
N#Cc1ccccc1NC(=O)Nc1cccs1,–,-22.3% (inactive)
CC(C)=CCc1c2c(c3occ(-c4ccc(O)c(O)c4)c(=O)c3c1O)C=CC(C)(C)O2,3.16 µM (active),–
O=C(c1cnccn1)N1CCC[C@@]2(CCN(c3cccc(-c4ccccc4)c3)C2)C1,7.94 µM (active),–
CC[C@@]1(O)C(=O)OCc2c1cc1n(c2=O)Cc2cc3c(CN(C)C)c(O)ccc3nc2-1,–,-1.39% [at 11.4 µM] (inactive)
COc1cc(OC)c(C2C(C(=O)O)c3ccccc3C(=O)N2C)cc1OC (configuration not stated),–,-22.7% (inactive)

SMILES,AC50,"activity, negative = inhibition"
COc1ccc(N(CC(=O)NN=C2CCCC2)S(=O)(=O)c2ccccc2)cc1,10 µM (active),–
CC(=O)OC[C@@H]1O[C@H](C/C=N\O[C@@H]2O[C@H](COC(C)=O)[C@@H](OC(C)=O)[C@H](OC(C)=O)[C@H]2OC(C)=O)C=C[C@@H]1OC(C)=O,–,4.96% [at 11.4 µM] (inactive)
N#Cc1ccc(OC(=O)c2ccc(N=C(N)N)cc2)cc1,–,12.7% [at 11.4 µM] (inactive)
CCOC(=O)c1[nH]c2ccc(Cl)cc2c1-c1ccccc1,–,-19.7% (inactive)
CC(=O)OC[C@@H]1O[C@H](C/C=N\O[C@@H](C)CN2CCCCc3nc(C)c(C)cc32)C=C[C@@H]1OC(C)=O,–,10.2% [at 11.4 µM] (inactive)
N#CCCn1c(=O)c(-c2cccc(C#N)c2)nc2cnc(N3CCOCC3)nc21,–,13% (inactive)
Cc1onc(-c2c(Cl)cccc2Cl)c1C(=O)Nc1ccc2c(c1)OCO2,1.41 µM (active),–
COc1ccc(C2C(C#N)=C(N)OC3=C2C(=O)CC(C)(C)C3)c([N+](=O)[O-])c1OC (configuration not stated),1 µM (active),–
Cc1ccccc1/C=C1\OC(=O)c2ccccc21,–,33.4% (inactive)
N#Cc1cc2[nH]c(=O)c(=O)[nH]c2cc1[N+](=O)[O-],–,-4.14% (inactive)
COc1cccc(-c2cc(NCc3cnc(C)cn3)ncn2)c1,–,6.07% [at 2.29 µM] (inactive)
Cc1ccc(C(=O)NNC(=O)CSc2nnc3c(n2)[nH]c2ccc(F)cc23)cc1,5.62 µM (active),–
Cc1cc(C)n(-c2nnc(C)n2/N=C/c2ccccc2OCc2ccccc2Cl)n1,8.91 µM (active),–
O=C(O)CCC(=O)CCC(=O)c1ccccc1,–,5.67% (inactive)
Cc1noc(C)c1C(=O)N1CCC[C@@]2(CCN(Cc3ccccc3)C2)C1,–,-14% (inactive)
Cc1cc(NC(=O)CCCC(=O)OCC(F)(F)C(F)F)cc(C)c1C(=O)O,–,-17.2% (inactive)
O=C(c1cc(C(F)(F)F)cc(C(F)(F)F)c1)N1CCC2(CC1)CCN(c1ccncc1)CC2,–,-26% (inactive)
O=C(NCCCN1CCN(Cc2ccccc2)CC1)C1CCN(S(=O)(=O)N2CCCC2)CC1,–,-14.5% (inactive)
O=C(NCc1cccnc1)c1sc2cc(Cl)ccc2c1Cl,10 µM (active),–
CC(C)Cn1cnc2c(Sc3c([N+](=O)[O-])ncn3C)nc(N)nc21,–,29.4% [at 11.4 µM] (inactive)
Cc1ccc(NC(=O)CSc2nnc(-c3ccncc3)o2)cc1,3.55 µM (active),–
COC(=O)c1ccc(Oc2coc3cc(OCc4cnn(-c5ccccc5)c4)ccc3c2=O)cc1,–,28.5% (inactive)
O=C(Nc1ccccc1)N1CC[C@@]2(CCCN(C(=O)c3cnccn3)C2)C1,–,1.31% (inactive)

SMILES,AC50,"activity, negative = inhibition"
FC(F)(F)c1nnc(-c2ccccc2)nc1Sc1ccccc1,7.08 µM (active),–
Cc1cc(C)c(NC(=O)C[C@H](CC(=O)O)c2cccc3ccccc23)c(C(=O)N2CCC3(CCCC3)CC2)c1,–,-2.73% (inactive)
COc1cc(NC(=O)c2cc3nc(-c4ccccc4)cc(-c4ccccc4)n3n2)cc(OC)c1OC,2.24 µM (active),–
C[C@H](CN(C)C)C(O)(c1ccccc1)c1ccccc1,–,-5.45% [at 11.4 µM] (inactive)
O[C@@H]1[C@@H](OCc2ccccc2)OC[C@H](O)[C@@H]1O,–,0.912% [at 11.4 µM] (inactive)
Nc1c(S(N)(=O)=O)cc(S(N)(=O)=O)cc1S(N)(=O)=O,–,-3.4% [at 11.4 µM] (inactive)
c1ccc2c(CC3NCCN3)cccc2c1,–,-9.35% [at 11.4 µM] (inactive)
CS(=O)(=O)N1CCC2(CC1)CN(c1ccncc1)C2,15.8 µM (active),–
CSC(=NC#N)N1CCN(c2ccc(Cl)cc2)CC1,5.01 µM (active),–
CCn1c(SCc2ccc(C)cc2)nnc1-c1nn(-c2ccccc2)ccc1=O,–,-19.9% (inactive)
Cc1cc(C2C(C#N)=C(N)OC3=C2C(=O)CC(C)(C)C3)c(C)s1 (configuration not stated),7.08 µM (active),–
COc1cccc(-c2ccc3ncnc(N4CCN(C)CC4)c3c2)c1,–,-5.64% [at 2.29 µM] (inactive)
COc1ccc(C(=O)N2CCC3(CCN(C)CC3)CC2)cc1,–,-6.61% (inactive)
O=C(NNC(=S)NC(=O)c1cccnc1)c1ccccc1,5.62 µM (active),–
Cc1ccccc1NC(=O)/C(=C/c1ccccc1)c1ccccc1,7.94 µM (active),–
CC(C)(C)c1ccc(C(=O)NCc2ccc(Cl)cc2)cc1,–,9% (inactive)
COc1cc(NC(=O)c2ccc(COCC(F)(F)F)cc2)cc(OC)c1OC,–,22.1% (inactive)
CCN1C(=O)[C@H]2[C@H]3[C@H](O)[C@H](O)C/C(=N/OC[C@@H](C)[C@H](OCc4ccccc4)C(C)C)[C@@H]3CC[C@@H]2C1=O,–,19.1% [at 11.4 µM] (inactive)
C=CCn1c(SCC(=O)Nc2ncc(Cc3ccc(Br)cc3)s2)nnc1-c1ccncc1,–,-0.753% (inactive)
NNC(=O)CNc1cccc(Br)c1,–,1.94% [at 11.4 µM] (inactive)
COC(=O)C/C=C\[C@@H](C)[C@@H](/C=N\O[C@@H](C)CN1CCCc2nc(C)c(C)cc21)OC,–,-19.3% [at 11.4 µM] (inactive)
O=C(Nc1ccccc1)N1CCCC(c2nc(-c3ccc(F)cc3)no2)C1 (configuration not stated),14.1 µM (active),–
CN(C)CCCNc1ncnc2nc[nH]c12,–,3.87% [at 11.4 µM] (inactive)

SMILES,AC50,"activity, negative = inhibition"
c1c[nH]c(CN2CCN(Cc3ncc[nH]3)CC2)n1,–,-13% [at 11.4 µM] (inactive)
COc1ccc(-n2c(=O)c(-c3cccs3)nc3cnc(N4CCNCC4)nc32)cc1,inactive,–
CC=C(/C(=C/C)c1ccc(O)cc1)c1ccc(O)cc1,0.794 µM (active),–
CCCc1nnc(SCC(=O)N2CCCC(C)C2)n1CC1CCCO1 (configuration not stated),–,23.5% (inactive)
CCOC(=O)n1ccn(C)c1=S,inactive,–
Cc1cccc(NC(=O)CCS(=O)(=O)c2cccc3nsnc23)c1C,15.8 µM (active),–
Cc1ccccc1OC/C(O)=C(\C#N)c1nc2ccccc2[nH]1,–,-1.16% (inactive)
CN(Cc1ccco1)c1ncncc1-c1cccnc1,–,10.8% [at 2.29 µM] (inactive)
COc1cccc(Nc2ncc3nc(C)c(=O)n(C4CC4)c3n2)c1,–,-17.1% (inactive)
CC(=O)n1c(COS(C)(=O)=O)nc2ccccc21,–,-7.23% [at 11.4 µM] (inactive)
CCOc1ccccc1NC(=O)CSc1nnc(-c2cnccn2)n1C,–,-16% (inactive)
OCCNc1ncnc2c1ncn2[C@@H]1O[C@@H](CO)[C@H](O)[C@@H]1O,–,8.16% [at 11.4 µM] (inactive)
COc1ccc(C(F)(F)F)cc1N/C=C\c1nnnn1-c1ccccc1,4.47 µM (active),–
Clc1ccccc1-c1nc(NCCN2CCOCC2)c2ccccc2n1,–,24.6% [at 2.29 µM] (inactive)
COC(=O)[C@@H]1C[C@H]1[C@@H](NC(=O)c1cc(C)nn1C)c1ccccc1,–,-53.8% (inactive)
Cc1c2c(nc3c(C(=O)NC4CCCC4)cnn13)CCCC2,–,-21.3% (inactive)
Cc1nc(NS(=O)(=O)c2ccccc2C)c2c3c(sc2n1)CCC3,2.51 µM (active),–
COc1ccc(COC(=O)N/N=C2/C[C@@H](O)[C@@H](O)[C@@H]3[C@@H]4C(=O)N(C(C)(C)C)C(=O)[C@H]4CC[C@H]23)cc1,–,20.6% [at 11.4 µM] (inactive)
CC(=O)/C(=N\N=C(N)N)c1ccccc1,–,11.7% [at 11.4 µM] (inactive)
CN(C)CCOC(=O)c1ccc(N)cc1,–,-8.18% [at 11.4 µM] (inactive)
Cc1ccc(NC(=O)Cn2cnc3c(cnn3C(C)(C)C)c2=O)cc1,10 µM (active),–
C[C@]1(O)CC[C@H]2[C@H]3CC=C4N5CCN=C5CC[C@@]4(C)[C@H]3CC[C@@]21C,–,-4.16% [at 11.4 µM] (inactive)
O=c1oc2c(Cl)cc(Cl)cc2cc1-c1nnc(Nc2ccccc2F)s1,–,25% (inactive)
